The source made the active and inactive calls. The rule behind the calls is not given here.
Biological target: Histone deacetylase 3 (Homo sapiens) (UniProt O15379)
Experiment: inhibitors of recombinant human HDAC3 – biochemical, selectivity assay for E-cadherin restoration project, profiling panel (AID 651916)
Details: recombinant HDAC3, fluorogenic peptide substrate, % enzyme activity; series mostly up to 10 µM

Sequence of Histone deacetylase 3 (Homo sapiens) (O15379 whole entry, looked up): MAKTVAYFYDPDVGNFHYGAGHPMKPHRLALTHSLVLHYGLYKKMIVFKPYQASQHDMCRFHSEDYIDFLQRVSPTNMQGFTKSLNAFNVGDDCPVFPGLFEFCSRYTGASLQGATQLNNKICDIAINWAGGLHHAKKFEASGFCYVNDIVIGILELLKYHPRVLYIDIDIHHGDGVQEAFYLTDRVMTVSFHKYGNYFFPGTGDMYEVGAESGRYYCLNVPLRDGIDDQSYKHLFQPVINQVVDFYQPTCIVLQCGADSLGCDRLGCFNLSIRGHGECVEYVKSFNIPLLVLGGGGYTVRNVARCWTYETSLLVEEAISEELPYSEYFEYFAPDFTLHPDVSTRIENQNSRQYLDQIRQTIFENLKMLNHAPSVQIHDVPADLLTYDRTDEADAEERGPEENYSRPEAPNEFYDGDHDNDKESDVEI

O=C(NCCCNC(=O)c1ccc[nH]c1=O)c1cc(-c2ccccc2)on1
outcome: inactive

— PubChem BioAssay AID651916 (Vanderbilt Specialized Chemistry Center, 2012)
